Where “and” joins values, the source holds several entries; their conditions need not be identical. Equal entries are not always repeated.
target: Serine/threonine-protein kinase MRCK beta (Homo sapiens) (UniProt Q9Y5S2); settings: at 0.1 µM
Sequence (Q9Y5S2 whole entry): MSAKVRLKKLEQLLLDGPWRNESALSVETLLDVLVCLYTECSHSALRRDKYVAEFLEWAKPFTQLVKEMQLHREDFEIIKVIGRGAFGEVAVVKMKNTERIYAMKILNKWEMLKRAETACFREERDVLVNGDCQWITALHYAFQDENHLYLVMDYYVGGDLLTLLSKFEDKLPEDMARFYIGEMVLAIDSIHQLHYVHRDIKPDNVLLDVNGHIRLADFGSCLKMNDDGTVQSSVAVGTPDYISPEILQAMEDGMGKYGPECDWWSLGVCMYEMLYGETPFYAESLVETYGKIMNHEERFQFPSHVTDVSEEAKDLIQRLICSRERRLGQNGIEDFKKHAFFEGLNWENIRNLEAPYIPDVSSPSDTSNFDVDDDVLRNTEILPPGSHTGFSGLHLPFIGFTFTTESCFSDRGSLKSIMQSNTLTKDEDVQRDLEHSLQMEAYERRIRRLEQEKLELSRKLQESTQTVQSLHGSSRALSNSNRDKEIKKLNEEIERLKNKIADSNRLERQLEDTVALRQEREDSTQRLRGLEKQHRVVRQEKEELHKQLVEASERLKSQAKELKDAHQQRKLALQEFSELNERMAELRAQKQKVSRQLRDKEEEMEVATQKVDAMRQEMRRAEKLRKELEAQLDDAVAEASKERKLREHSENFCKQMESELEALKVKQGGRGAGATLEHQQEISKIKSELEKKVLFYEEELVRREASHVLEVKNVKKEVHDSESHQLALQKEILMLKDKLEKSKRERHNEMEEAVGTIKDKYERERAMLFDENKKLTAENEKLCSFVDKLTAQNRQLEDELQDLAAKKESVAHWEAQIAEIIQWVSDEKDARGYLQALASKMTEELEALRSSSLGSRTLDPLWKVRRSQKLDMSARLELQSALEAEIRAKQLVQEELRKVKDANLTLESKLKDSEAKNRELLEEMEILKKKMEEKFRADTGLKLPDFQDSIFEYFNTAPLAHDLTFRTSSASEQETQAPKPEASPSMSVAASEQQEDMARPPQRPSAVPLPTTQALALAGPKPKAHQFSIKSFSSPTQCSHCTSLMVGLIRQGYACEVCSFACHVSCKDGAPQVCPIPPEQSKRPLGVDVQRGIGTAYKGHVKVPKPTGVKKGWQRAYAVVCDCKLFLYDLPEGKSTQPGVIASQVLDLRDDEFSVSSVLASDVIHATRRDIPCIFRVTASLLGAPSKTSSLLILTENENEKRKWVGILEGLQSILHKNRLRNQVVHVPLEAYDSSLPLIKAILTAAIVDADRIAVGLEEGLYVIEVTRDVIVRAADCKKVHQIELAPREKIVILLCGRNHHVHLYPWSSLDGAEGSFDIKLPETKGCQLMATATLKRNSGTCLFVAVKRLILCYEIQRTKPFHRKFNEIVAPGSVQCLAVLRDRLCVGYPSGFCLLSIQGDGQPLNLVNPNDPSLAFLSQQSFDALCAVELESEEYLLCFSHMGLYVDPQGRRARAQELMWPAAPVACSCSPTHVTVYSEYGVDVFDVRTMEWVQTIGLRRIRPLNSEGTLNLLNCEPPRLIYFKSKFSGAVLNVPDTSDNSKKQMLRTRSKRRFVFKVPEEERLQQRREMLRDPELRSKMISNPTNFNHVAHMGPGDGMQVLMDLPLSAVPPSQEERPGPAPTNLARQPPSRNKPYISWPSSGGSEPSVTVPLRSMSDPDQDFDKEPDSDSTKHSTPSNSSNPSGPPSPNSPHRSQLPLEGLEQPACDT

| Compound | inhibition |
| --- | --- |
| c1cnn2ncc(-c3ccnc(NCCCN4CCOCC4)n3)c2c1 | 0.55% |
| CS(=O)(=O)CCNCc1ccoc1-c1ccc2ncnc(Nc3ccc(OCc4ccccc4)cc3)c2c1 | -0.65% |
| COc1ccccc1-c1cc(/C=C2\C(=O)Nc3ncc(Br)cc32)cc(Br)c1O | -0.06% |
| CN(C)CCNC(=O)Nc1ccc(N(C)c2ccnc(Nc3ccc(CS(C)(=O)=O)cc3)n2)cc1 | 1.09% |
| N#Cc1cccc(Nc2ncc(-c3ccccc3)o2)c1 | -1.64% |
| Cc1nnc(-c2cccc(-c3ccc(C(=O)NCC4CC4)cc3)c2)o1 | -0.19% |
| CCN1CCC(C(=O)Nc2n[nH]c3nnc(-c4cccc(F)c4F)cc23)CC1 | 0.8% |
| FC(F)(F)CNc1nccc(-c2cnn3ncccc23)n1 | -0.09% |
| c1ccc(-c2n[nH]cc2-c2ccnc(-c3ccc(OCCn4ccnc4)cc3)c2)nc1 | 1.02% |
| COc1cccc(Nc2nccc(-c3cnn4ncccc34)n2)c1 | -1.65% |
| CS(=O)(=O)CCNCc1ccc(-c2ccc3ncnc(Nc4ccc(OCc5ccccc5)cc4)c3c2)o1 | 0.05% |
| CN1CCN(Cc2ccc(-c3cc4ncnc(Nc5ccc(OCc6cccc(F)c6)c(Cl)c5)c4s3)o2)CC1 | -0.68% and -0.01% |
| O=C(O[C@H]1CN[C@H](C#Cc2cc3ncnc(Nc4ccc5c(cnn5Cc5ccccc5)c4)c3s2)C1)N1CCOCC1 | -0.65% |
| O=C(O[C@H]1CN[C@H](C#Cc2cc3ncnc(Nc4ccc5c(ccn5Cc5cc(F)ccc5F)c4)c3s2)C1)N1CCOCC1 | 1.19% |
| CS(=O)(=O)Nc1ccc(-c2ccc3c(NC(=O)C4CC4)n[nH]c3c2)cc1 | -0.12% |
| O=C(Nc1n[nH]c2nnc(-c3cccnc3)cc12)C1CC1 | 0.62% |

| Compound | inhibition |
| --- | --- |
| COc1ccc(Nc2ncc(-c3ccccc3)o2)cc1OC | 0.74% |
| COc1ccc(-c2nn3ncccc3c2-c2ccnc(Nc3ccc(F)c(F)c3)n2)cc1 | -0.01% |
| OCCCNc1nccc(-c2c(-c3ccc(F)cc3)nn3cc(C(F)(F)F)ccc23)n1 | 0.31% |
| CC1(C)CC(n2cnc(-c3ccc(F)cc3)c2-c2ccnc(N)n2)CC(C)(C)N1 | 0.89% |
| Cc1cc(O)cc(C)c1/C=C/c1cncc(C(N)=O)c1 | 1.39% |
| CN1CCC(n2cnc(-c3ccc(F)cc3)c2-c2ccnc(NCCO)n2)CC1 | -1.48% |
| O=C1Nc2ccccc2/C1=C1\CCc2cc(O)ccc21 | 1.68% |
| CC1=C(C(=O)Nc2ccc3[nH]ncc3c2)C(c2ccc(F)cc2)N=C(c2ccc(C(F)(F)F)nc2)N1 (configuration not stated) | -0.07% |
| COC(=O)Nc1nc2ccc(Oc3ccc(NC(=O)Nc4cc(C(F)(F)F)ccc4F)cc3)cc2s1 | 0.73% |
| Cn1c(-c2nonc2N)nc2cnccc21 | 3.02% |
| CNC(=O)c1ncccc1Nc1nc(Nc2cc3c(cc2OC)CCCN3C(=O)CN(C)C)nc2[nH]ccc12 | 1.2% |
| COc1c(C(N)=O)cc(-c2ccc(Cl)cc2)cc1-c1ccc(S(N)(=O)=O)cc1 | -0.26% |
| CS(=O)(=O)CCNCc1ccc(-c2ccc3ncnc(Nc4ccc(OCc5cccc(C(F)(F)F)c5)cc4)c3c2)o1 | 0.69% |
| NC(=O)c1ccc2c(-c3ccnc(NCCCO)n3)c(-c3ccc(F)cc3)nn2c1 | 0.29% |
| COc1cc(Nc2ncc(-c3ccccc3)o2)cc(OC)c1 | -0.81% |

target: Serine/threonine-protein kinase MRCK beta (Homo sapiens) (UniProt Q9Y5S2); settings: at 1 µM

| Compound | inhibition |
| --- | --- |
| c1cnn2ncc(-c3ccnc(NCCCN4CCOCC4)n3)c2c1 | 3.84% |
| CS(=O)(=O)CCNCc1ccoc1-c1ccc2ncnc(Nc3ccc(OCc4ccccc4)cc3)c2c1 | -2.47% |
| COc1ccccc1-c1cc(/C=C2\C(=O)Nc3ncc(Br)cc32)cc(Br)c1O | -0.72% |
| CN(C)CCNC(=O)Nc1ccc(N(C)c2ccnc(Nc3ccc(CS(C)(=O)=O)cc3)n2)cc1 | 2.25% |
| N#Cc1cccc(Nc2ncc(-c3ccccc3)o2)c1 | -0.28% |
| Cc1nnc(-c2cccc(-c3ccc(C(=O)NCC4CC4)cc3)c2)o1 | -0.8% |
| CCN1CCC(C(=O)Nc2n[nH]c3nnc(-c4cccc(F)c4F)cc23)CC1 | -0.36% |
| FC(F)(F)CNc1nccc(-c2cnn3ncccc23)n1 | -0.68% |
| c1ccc(-c2n[nH]cc2-c2ccnc(-c3ccc(OCCn4ccnc4)cc3)c2)nc1 | 2.11% |
| COc1cccc(Nc2nccc(-c3cnn4ncccc34)n2)c1 | -1.51% |
| CS(=O)(=O)CCNCc1ccc(-c2ccc3ncnc(Nc4ccc(OCc5ccccc5)cc4)c3c2)o1 | 1.22% |
| CN1CCN(Cc2ccc(-c3cc4ncnc(Nc5ccc(OCc6cccc(F)c6)c(Cl)c5)c4s3)o2)CC1 | -1.28% and -0.15% |
| O=C(O[C@H]1CN[C@H](C#Cc2cc3ncnc(Nc4ccc5c(cnn5Cc5ccccc5)c4)c3s2)C1)N1CCOCC1 | -2.08% |
| O=C(O[C@H]1CN[C@H](C#Cc2cc3ncnc(Nc4ccc5c(ccn5Cc5cc(F)ccc5F)c4)c3s2)C1)N1CCOCC1 | 1.68% |
| CS(=O)(=O)Nc1ccc(-c2ccc3c(NC(=O)C4CC4)n[nH]c3c2)cc1 | 1.45% |
| O=C(Nc1n[nH]c2nnc(-c3cccnc3)cc12)C1CC1 | 0.7% |

| Compound | inhibition |
| --- | --- |
| COc1ccc(Nc2ncc(-c3ccccc3)o2)cc1OC | 1.74% |
| COc1ccc(-c2nn3ncccc3c2-c2ccnc(Nc3ccc(F)c(F)c3)n2)cc1 | -0.11% |
| OCCCNc1nccc(-c2c(-c3ccc(F)cc3)nn3cc(C(F)(F)F)ccc23)n1 | 1.86% |
| CC1(C)CC(n2cnc(-c3ccc(F)cc3)c2-c2ccnc(N)n2)CC(C)(C)N1 | 1.72% |
| Cc1cc(O)cc(C)c1/C=C/c1cncc(C(N)=O)c1 | 1.02% |
| CN1CCC(n2cnc(-c3ccc(F)cc3)c2-c2ccnc(NCCO)n2)CC1 | 0.28% |
| O=C1Nc2ccccc2/C1=C1\CCc2cc(O)ccc21 | 1.65% |
| CC1=C(C(=O)Nc2ccc3[nH]ncc3c2)C(c2ccc(F)cc2)N=C(c2ccc(C(F)(F)F)nc2)N1 (configuration not stated) | 4.54% |
| COC(=O)Nc1nc2ccc(Oc3ccc(NC(=O)Nc4cc(C(F)(F)F)ccc4F)cc3)cc2s1 | 1.68% |
| Cn1c(-c2nonc2N)nc2cnccc21 | 14.4% |
| CNC(=O)c1ncccc1Nc1nc(Nc2cc3c(cc2OC)CCCN3C(=O)CN(C)C)nc2[nH]ccc12 | 2.41% |
| COc1c(C(N)=O)cc(-c2ccc(Cl)cc2)cc1-c1ccc(S(N)(=O)=O)cc1 | 2.36% |
| CS(=O)(=O)CCNCc1ccc(-c2ccc3ncnc(Nc4ccc(OCc5cccc(C(F)(F)F)c5)cc4)c3c2)o1 | 2% |
| NC(=O)c1ccc2c(-c3ccnc(NCCCO)n3)c(-c3ccc(F)cc3)nn2c1 | 2.28% |
| COc1cc(Nc2ncc(-c3ccccc3)o2)cc(OC)c1 | 0.65% |

— ChEMBL document CHEMBL1961873, “Compounds: GSK PKIS; Assays: Nanosyn kinase panel” (2012)
